An excerpt weighted towards active compounds, which were near 3.4% of everything screened.
ADAM17 inh: ADAM17 inhibitors, primary screen, biochemical, QFRET; 370,000 tested, 0.83% active; AID 720648, 2013; recombinant ADAM17, EDANS/DABCYL FRET peptide cleavage; Disintegrin and metalloproteinase domain-containing protein 17 (Homo sapiens), P78536; inhibition, % at 6.95 µM;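 active = inhibition above the mean of compounds lying between control limits plus 3 SD, set per campaign, cut at about 8.5% in these data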
proKLK7 act: proKLK7 zymogen activators, primary screen, biochemical, fluorescence intensity; purified proKLK7, EDANS-DABCYL substrate fluorescence; 100% is mature enzyme control, 0% vehicle; activation, % at 7 µM; 370,000 tested, 0.9% active;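 active = activation above the mean of all tested compounds plus 3 SD, computed per campaign excluding outliers beyond control limits, cut at about 13% in these data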
CendR NRP1 mod: modulators of CendR peptide binding to NRP-1, primary screen, biochemical, fluorescence polarization, uHTS; Neuropilin-1 (Homo sapiens), O14786; FAM-RPARPAR peptide binding to NRP-1; inhibition, % at 25 µM; 360,000 tested, 0.85% active; AID 602438, 2012;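 active = inhibition or corrected inhibition above about 18%, plus a signal ratio from 0.5 to 1.5, limit read from the data, passing the limit was not always enough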
ADAM10 inh: human ADAM10 inhibitors, primary screen, biochemical, QFRET, HTS. 370,000 tested, 0.62% active. inhibition, % at 7 µM. Disintegrin and metalloproteinase domain-containing protein 10 (Homo sapiens), O14672. AID 720582, 2013. recombinant ADAM10, EDANS/DABCYL FRET peptide cleavage, 3 h;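 active = inhibition above a per-campaign cutoff equal to the mean of compounds falling between control-based bounds plus 3 SD, cut at about 20% in these data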
HGIII-sPLA2 inh: human group III sPLA2 inhibitors, primary screen, biochemical, QFRET, BODIPY PC-A2 liposome substrate. Group 3 secretory phospholipase A2 (Homo sapiens), Q9NZ20. QFRET BODIPY PC-A2 liposome hydrolysis, fluorescence. inhibition, % at 12.2 µM. 370,000 tested, 0.56% active;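 active = inhibition above mean plus 3 SD of compounds lying within the high and low control bounds, cut at about 19% in these data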
sPLA2 confirm: human group III sPLA2 inhibitors, confirmation, biochemical, QFRET, triplicate; shares compounds with HGIII-sPLA2 inh; recombinant hGIII-sPLA2, BODIPY PC-A2 QFRET fluorescence; inhibition, % at 12.2 µM; 2,000 tested, 34% active;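 active = mean inhibition across triplicates above the hit cutoff set in the earlier primary screen, cut at about 19% in these data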
BODIPY interf: 535nm fluorescence optical interference, confirmation, artefact control for HGIII-sPLA2 inhibitor project, biochemical, QFRET. shares compounds with HGIII-sPLA2 inh. 2,000 tested, 8.5% active. inhibition, % at 12.2 µM. BODIPY FL product fluorescence interference;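 active = average inhibition above the solvent-only control mean plus 3 SD, cut at about 6% in these data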
Numbers stand for hits; 0 = inactive; - = no result shown.

SMILES	ADAM17 inh	proKLK7 act	CendR NRP1 mod	ADAM10 inh	HGIII-sPLA2 inh	sPLA2 confirm	BODIPY interf
CC(C)CC(N)c1csc(NC(=O)Nc2ccccc2C(C)C)n1 (centres undefined)	0	0	0	0	22	0	0
CC(OC(=O)c1nn(C)c(=O)c2ccccc12)C(=O)NC1CCCCC1C (centres undefined)	0	0	0	0	19	0	0
O=C(CSc1nc2ccccc2s1)NNC(=S)Nc1ccc(Cl)cc1	0	0	0	0	25.6	0	0
N#CCCN1CCN(CCC#N)CC1	0	0	0	0	0	-	-
CCOC(=O)N1CCN(C(=O)CSc2nc(CC)nc3c2c(=O)n(C)c(=O)n3C)CC1	0	0	0	0	21	0	0
CC(NC(=O)/C(C#N)=C/c1ccco1)c1ccccc1 (centres undefined)	0	0	0	0	20	0	0
O=C(NCC(c1cccs1)N1CCOCC1)c1cc([N+](=O)[O-])ccc1Cl (centres undefined)	0	0	0	0	19	0	0
COc1cc(-c2ccc3c(=O)c4ccccc4n(C)c3c2)cc(OC)c1OC	0	0	0	0	0	-	-
CCOC(=O)Cc1nc(N2CCN(C=O)CC2)c2c(C)c(C(=O)OCC)sc2n1	0	0	-	0	0	-	-
Cc1cccc(-n2cnc(C(=O)NNC(=S)Nc3ccc(Cl)cc3)c2)n1	0	0	0	0	34	59	7.9
COc1ccc(N2CCN(CCNS(=O)(=O)c3ccccc3[N+](=O)[O-])CC2)cc1	0	0	-	0	0	-	-
S=C(NN=Cc1ccc2c(c1)OCO2)NN=Cc1ccc2c(c1)OCO2	0	0	0	0	0	-	-
CCn1c(SCC(=O)Nc2ccc(S(=O)(=O)Nc3cc(C)nc(C)n3)cc2)nc2sc(C)c(C)c2c1=O	0	0	-	0	0	-	-
O=C(CSc1nnc(-c2cccnc2)n1-c1ccc(Cl)cc1)Nc1ccc(S(=O)(=O)Nc2nccs2)cc1	0	0	-	0	0	-	-
Cc1ccc(NC(=O)Cn2cccc2C2=NC(c3ccccc3)CO2)cc1C (centres undefined)	0	0	0	0	21	0	0
Cc1ccc(S(=O)(=O)N(C)C[C@H]2Oc3cc(Br)ccc3S(=O)(=O)N([C@H](C)CO)C[C@@H]2C)cc1	0	0	0	0	0	-	-
CC(=O)Nc1ccc(-c2csc(NNC(=O)c3ccc(C)cc3)n2)cc1	0	0	0	0	30	23	0
S=c1[nH]nc(-c2ccccc2Br)n1Cc1ccccc1	0	0	0	0	26	0	0
CC1(C)CC(=O)C(Sc2ccccc2C(=O)O)=C(O)C1	0	0	0	0	23	0	0
CCOC(=O)c1c(-c2ccc(OC)cc2)oc2ccc(OCC(N)=O)cc12	0	0	0	0	0	-	-
CC1(C)Oc2ccc(C#N)cc2[C@@H](N2CCCC2=O)[C@@H]1O	0	0	0	0	21	0	0
C[C@@H]1COc2cc(Br)ccc2S(=O)(=O)N1Cc1cn(Cc2ccc(Br)cc2)nn1	0	0	-	0	0	-	-
C[C@@H]1CN([C@H](C)CO)C(=O)Cc2cc(NS(=O)(=O)c3ccc(F)cc3)ccc2O[C@H]1CN(C)Cc1ccc(C(=O)O)cc1	0	0	0	0	0	-	-
Cc1nn(CC(=O)Nc2ccc(Cl)cn2)c(C)c1Br	0	0	0	0	20	0	0
O=C(NNC(=S)Nc1ccc(Br)cc1)c1ccccc1	0	0	0	0	19.9	21.7	6.7
COc1ccc(OCc2n[nH]c(=S)n2-c2ccc(C)cc2)cc1	0	0	0	0	0	-	-
Cc1cccn2c(=O)c3cc(C(=O)NC4CCCC4)c(=N)n(C4CCCC4)c3nc12	0	0	0	0	0	-	-
Fc1ccccc1-c1nc(N2CCCCC2)c2ccccc2n1	0	0	0	0	20.5	0	0
Clc1ccc(C(c2ccccc2)N2CCNCC2)cc1 (centres undefined)	0	0	0	0	0	-	-
